This passage reports composite z-score and z-score results from PubChem BioAssay.

Active and inactive are the calls of the source.

A short description of assay [1]: small molecules captured by biotinylated probe aFSTL3 – biochemical, small-molecule microarray, fluorescence 635/667, stem cell growth factor project, primary screen (AID 1064).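 Note: measures binding of the biotinylated anti-FSTL3 antibody to printed compounds.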 Particulars: higher = more signal.
Assay [2] is described as follows: binders from COS7 lysate, DM2A8 probe, primary screen, torsin A project, cell lysate, small-molecule microarray, fluorescence 635/667 (AID 1065). To be noted: higher = more signal, COS7 lysate expressing mutant human TOR1A.
Assay [3] in a line: small molecules captured by biotinylated probe aFGF2 – biochemical, small-molecule microarray, fluorescence 635/667, stem cell growth factor project, primary screen (AID 1067).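 Note: measures binding of biotinylated aFGF2 protein to printed compounds on slides; z-score merges feature fluorescence and signal-to-noise across triplicate slides.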 To be noted: higher = more signal.
Assay [4] can be described thus: small molecules captured by biotinylated probe aFGF10 – biochemical, small-molecule microarray, fluorescence 635/667, stem cell growth factor project, primary screen (AID 1071).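 Note: score merges 667 nm spot intensity and signal to noise from triplicate slides.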 To be noted: higher = more signal.
Assay [5] has as its target Neurogenic locus notch homolog protein 2 (Homo sapiens) (UniProt Q04721). The experiment in a line: small molecules binding Notch2 protein – biochemical, small-molecule microarray, 635 nm fluorescence, stem cell growth factors, primary screen (AID 1073). To be noted: higher = more signal.
Assay [6] concerns the target Pro-neuregulin-1, membrane-bound isoform (Homo sapiens) (UniProt Q02297). Nature of the assay: small molecules binding neuregulin-1 protein – biochemical, small-molecule microarray, fluorescence 635/667, psychiatric disease protein project, primary screen (AID 1075).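 Note: score combines 667 nm spot fluorescence with signal to noise.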 Particulars: NRG1 binding, 635 nm fluorescence, higher = more signal.
Assay [7] concerns Neuregulin-1 EGF-like domain. The experiment in a line: small molecules binding NRG1 EGF domain – biochemical, small-molecule microarray, 635 nm fluorescence, primary screen (AID 1081).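 Note: binding of the protein to compounds printed on small-molecule microarray slides.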 To be noted: higher = more signal.
Assay [8] can be described thus: FRG1 expression reporter modulators in myotubes – cell-based, C2C12 myotubes, firefly/Renilla luciferase, luminescence, FRG1 inhibition for FSHD, primary screen (AID 1084). To be noted: FRG1 promoter luciferase, higher = more signal, called active from +8 up or from −8 down.
Assay [9] in a line: small molecules captured by biotinylated probe aFST – biochemical, small-molecule microarray, fluorescence 635/667, stem cell growth factor project, primary screen (AID 1086).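 Note: score merges 667 nm fluorescence with signal-to-noise of each printed compound spot.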 Particulars: higher = more signal.
Assay [10] in a line: binders of probe aHhip on microarray, primary screen, stem cell growth factor project, biochemical, small-molecule microarray, fluorescence 635/667 (AID 1087).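 Note: score merges spot fluorescence at 667nm with spot signal to noise ratio.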 Particulars: higher = more signal.
Assay [11] deals with PRMT1 (protein arginine N-methyltransferase 1). Nature of the assay: small molecules binding arginine methyltransferase PRMT1 – biochemical, small-molecule microarray, 635 nm fluorescence, primary screen (AID 1088).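 Note: binding of Prmt1 protein to compounds spotted on small-molecule microarray slides.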 Particulars: higher = more signal.
Assay [12] can be described thus: growth effects on S. cerevisiae YJM789 – YJM789 clinical isolate, OD600, 24 h, basal, primary screen (AID 1089).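 Note: growth of clinical yeast isolate S. cerevisiae YJM 789 seeded 1000 cells per well; test concentration not given here.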 Particulars: higher = more signal, called active from +8 up or from −8 down.
The nature of assay [13]: S. pombe growth modifiers, basal conditions – strain 972, OD600, 24 h, no modulator, primary screen (AID 1090).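 Note: basal condition with compound alone and no growth modifier present; test concentration not given here.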 Particulars: S. pombe 972 growth, higher = more signal, called active from +8 up or from −8 down.
Assay [14] can be described thus: budding yeast growth modifiers under rapamycin – strain BY4716, OD600, 96 h, primary screen (AID 1091). Note: test concentration not given here. To be noted: S. cerevisiae BY4716 + rapamycin, higher = more signal, called active from +8 up or from −8 down.
The target in assay [15] is Torsin-1A-interacting protein 2 (Homo sapiens) (UniProt Q8NFQ8). Nature of the assay: small molecules binding lysate-expressed LULL1 – cell lysate, human LULL1 lysate, 635/667 nm fluorescence, primary screen (AID 1092).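 Note: score merges per-feature 667 nm fluorescence with signal-to-noise.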 To be noted: small-molecule microarray, hLULL1 lysate binding, 635 nm fluorescence; higher = more signal.
Torsin-1A-interacting protein 2 (Homo sapiens), sequence (Q8NFQ8 whole entry, looked up): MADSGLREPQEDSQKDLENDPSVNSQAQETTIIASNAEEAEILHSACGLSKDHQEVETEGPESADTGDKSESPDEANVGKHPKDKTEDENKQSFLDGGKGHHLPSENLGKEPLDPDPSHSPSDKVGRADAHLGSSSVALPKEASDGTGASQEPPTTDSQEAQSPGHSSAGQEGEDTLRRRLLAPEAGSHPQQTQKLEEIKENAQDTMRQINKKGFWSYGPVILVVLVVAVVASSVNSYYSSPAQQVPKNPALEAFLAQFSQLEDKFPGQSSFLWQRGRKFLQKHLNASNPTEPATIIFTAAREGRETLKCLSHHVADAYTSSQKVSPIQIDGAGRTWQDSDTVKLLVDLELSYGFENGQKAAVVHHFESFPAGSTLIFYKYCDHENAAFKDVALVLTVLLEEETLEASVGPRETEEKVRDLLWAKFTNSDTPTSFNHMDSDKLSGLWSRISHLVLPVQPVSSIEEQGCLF
Assay [16] can be described thus: optical density change of DRC41 E. coli – strain DRC41, OD650, 24 h, E. coli filamentation project, primary screen (AID 1093).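 Note: MC1000 strain lacking acrAB efflux and sulA so SOS filamentation is blocked; test concentration not given here.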 Particulars: E. coli DRC41 growth, higher = more signal, called active from +8 up or from −8 down.
Assay [17] can be described thus: probe aLefty2 binding to arrayed compounds – biochemical, biotinylated probe, 635/667 nm fluorescence, primary screen (AID 1094).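 Note: score merges spot fluorescence near 667 nm with spot signal-to-noise ratio.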 Particulars: small-molecule microarray, higher = more signal.
The test system of assay [18] is Noggin (protein binding on small-molecule microarray). The experiment in a line: small molecules binding Noggin protein – biochemical, 635/667 nm fluorescence, primary screen (AID 1095).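 Note: score merges 667 nm feature fluorescence with signal to noise over triplicate slides.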 To be noted: 635 nm fluorescence, higher = more signal.
Assay [19] deals with Neurogenic locus notch homolog protein 3 (Homo sapiens) (UniProt Q9UM47). Nature of the assay: small molecules binding NOTCH3 protein – biochemical, 635/667 nm fluorescence, primary screen (AID 1096). To be noted: small-molecule microarray, 635 nm fluorescence, higher = more signal.
Assay [20] in a line: probe aEGFR binding to arrayed compounds – biochemical, biotinylated probe, 635/667 nm fluorescence, primary screen (AID 1097).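 Note: probe is a biotinylated anti-EGFR antibody binding compounds printed on slides; score combines fluorescence near 667 nm and signal to noise of each spot.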 Particulars: small-molecule microarray, higher = more signal.

Neurogenic locus notch homolog protein 2 (Homo sapiens), sequence (Q04721 whole entry, looked up, canonical isoform): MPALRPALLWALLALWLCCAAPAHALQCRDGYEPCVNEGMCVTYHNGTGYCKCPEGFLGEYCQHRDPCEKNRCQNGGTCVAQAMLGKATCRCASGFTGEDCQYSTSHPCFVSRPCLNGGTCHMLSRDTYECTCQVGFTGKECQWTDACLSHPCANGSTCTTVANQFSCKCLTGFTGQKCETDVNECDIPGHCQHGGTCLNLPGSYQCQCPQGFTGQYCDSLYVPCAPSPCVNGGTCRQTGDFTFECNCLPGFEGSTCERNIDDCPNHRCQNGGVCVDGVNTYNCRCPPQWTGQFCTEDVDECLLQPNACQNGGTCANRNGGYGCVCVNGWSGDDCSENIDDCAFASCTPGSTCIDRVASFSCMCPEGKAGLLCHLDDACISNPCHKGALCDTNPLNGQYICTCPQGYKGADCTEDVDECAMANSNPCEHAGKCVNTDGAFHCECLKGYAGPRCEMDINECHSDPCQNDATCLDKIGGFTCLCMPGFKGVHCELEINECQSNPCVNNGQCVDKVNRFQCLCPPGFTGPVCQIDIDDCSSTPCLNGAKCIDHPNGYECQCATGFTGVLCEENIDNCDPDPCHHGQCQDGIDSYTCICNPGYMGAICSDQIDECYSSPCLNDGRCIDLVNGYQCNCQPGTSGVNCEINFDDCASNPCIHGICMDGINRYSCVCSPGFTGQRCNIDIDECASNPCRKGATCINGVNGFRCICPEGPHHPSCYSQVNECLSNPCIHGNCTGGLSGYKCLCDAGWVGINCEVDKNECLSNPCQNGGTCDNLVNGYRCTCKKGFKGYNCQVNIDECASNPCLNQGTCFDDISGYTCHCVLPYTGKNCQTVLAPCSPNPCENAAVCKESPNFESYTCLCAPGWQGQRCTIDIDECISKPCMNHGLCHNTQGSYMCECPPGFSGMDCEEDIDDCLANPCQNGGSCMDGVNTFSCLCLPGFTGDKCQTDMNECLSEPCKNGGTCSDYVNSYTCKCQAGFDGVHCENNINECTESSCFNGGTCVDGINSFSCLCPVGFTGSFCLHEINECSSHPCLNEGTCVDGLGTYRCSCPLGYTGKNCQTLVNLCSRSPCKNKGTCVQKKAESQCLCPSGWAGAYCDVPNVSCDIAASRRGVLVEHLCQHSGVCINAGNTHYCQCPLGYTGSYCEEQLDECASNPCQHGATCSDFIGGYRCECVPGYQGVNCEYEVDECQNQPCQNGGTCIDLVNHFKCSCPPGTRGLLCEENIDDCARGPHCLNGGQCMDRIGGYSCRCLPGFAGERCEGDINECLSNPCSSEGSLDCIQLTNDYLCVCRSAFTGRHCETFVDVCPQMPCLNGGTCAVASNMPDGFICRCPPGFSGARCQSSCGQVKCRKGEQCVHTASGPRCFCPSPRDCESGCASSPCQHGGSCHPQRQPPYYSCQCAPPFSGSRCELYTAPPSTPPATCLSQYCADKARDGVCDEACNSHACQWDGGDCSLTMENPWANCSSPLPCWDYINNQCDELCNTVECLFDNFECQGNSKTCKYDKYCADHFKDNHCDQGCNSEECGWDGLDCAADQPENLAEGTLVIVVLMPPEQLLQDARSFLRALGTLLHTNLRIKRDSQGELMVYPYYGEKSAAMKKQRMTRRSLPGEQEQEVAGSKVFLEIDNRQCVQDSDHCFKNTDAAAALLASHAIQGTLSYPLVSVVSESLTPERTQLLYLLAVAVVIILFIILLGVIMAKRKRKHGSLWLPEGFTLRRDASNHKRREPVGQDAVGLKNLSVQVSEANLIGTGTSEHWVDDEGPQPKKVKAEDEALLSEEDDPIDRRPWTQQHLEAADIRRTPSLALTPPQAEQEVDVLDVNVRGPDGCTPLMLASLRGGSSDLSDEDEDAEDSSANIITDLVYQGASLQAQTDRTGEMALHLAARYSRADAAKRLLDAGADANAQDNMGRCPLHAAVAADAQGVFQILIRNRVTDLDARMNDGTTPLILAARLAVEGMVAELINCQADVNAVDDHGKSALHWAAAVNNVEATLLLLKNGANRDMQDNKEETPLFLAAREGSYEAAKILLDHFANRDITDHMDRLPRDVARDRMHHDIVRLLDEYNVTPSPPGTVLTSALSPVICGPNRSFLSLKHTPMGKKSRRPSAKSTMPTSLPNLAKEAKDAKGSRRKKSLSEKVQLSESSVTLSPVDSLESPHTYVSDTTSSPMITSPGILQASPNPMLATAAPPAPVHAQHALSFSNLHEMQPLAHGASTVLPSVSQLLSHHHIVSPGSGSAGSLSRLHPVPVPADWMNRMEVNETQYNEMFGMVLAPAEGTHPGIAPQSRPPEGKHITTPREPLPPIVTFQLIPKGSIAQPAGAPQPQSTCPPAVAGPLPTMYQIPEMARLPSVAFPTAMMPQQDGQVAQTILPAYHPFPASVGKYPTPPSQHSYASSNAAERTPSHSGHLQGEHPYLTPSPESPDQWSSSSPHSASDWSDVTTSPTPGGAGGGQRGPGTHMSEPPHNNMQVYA
Pro-neuregulin-1, membrane-bound isoform (Homo sapiens), sequence (Q02297 whole entry, looked up, the tested form may be a part, canonical isoform): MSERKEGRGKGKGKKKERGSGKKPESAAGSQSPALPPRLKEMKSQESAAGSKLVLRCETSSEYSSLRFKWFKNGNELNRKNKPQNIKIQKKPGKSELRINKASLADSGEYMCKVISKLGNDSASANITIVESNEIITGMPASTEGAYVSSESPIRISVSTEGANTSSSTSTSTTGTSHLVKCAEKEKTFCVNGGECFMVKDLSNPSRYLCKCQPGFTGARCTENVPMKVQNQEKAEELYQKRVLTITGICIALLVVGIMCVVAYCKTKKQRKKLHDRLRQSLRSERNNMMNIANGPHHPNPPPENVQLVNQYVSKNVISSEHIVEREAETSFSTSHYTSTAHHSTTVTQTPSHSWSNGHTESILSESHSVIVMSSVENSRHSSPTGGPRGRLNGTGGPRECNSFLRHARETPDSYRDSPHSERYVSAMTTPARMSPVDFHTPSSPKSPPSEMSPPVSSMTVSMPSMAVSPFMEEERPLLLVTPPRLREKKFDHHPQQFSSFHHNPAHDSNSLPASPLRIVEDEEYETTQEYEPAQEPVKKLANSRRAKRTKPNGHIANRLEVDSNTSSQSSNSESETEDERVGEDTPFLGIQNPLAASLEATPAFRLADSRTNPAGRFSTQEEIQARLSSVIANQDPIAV

Turning to `COCCOC(=O)N1C(=O)[C@@]2(c3cc(C#CCCO)ccc31)[C@H](c1ccc(OCCO)cc1)N1[C@H](c3ccccc3)[C@H](c3ccccc3)OC(=O)[C@H]1[C@@H]2C(N)=O`, the composite z-score is -0.139 in assay [1]; 0.947 in [2]; -0.0182 in [3]; 0.916 in [4]; 1.16 in assay [5]; 0.741 in assay [6]. In addition, the composite z-score is 1.23 in [7]; 0.177 in [9]; -0.239 in assay [10]; 1.54 in [11]; 2.78 in [15]; -0.0383 in assay [17]. Further, the results for the composite z-score in assay [18], in [19] and in [20] were 0.626, 1.08 and -0.0436, respectively. Further, the z-score in [8] is -0.485 (inactive); in assay [12], 2.66 (inactive); in assay [13], 0.245 (inactive); in assay [14] it was 6.06 (inactive); in assay [16] it was 0.719 (inactive).
For the molecule `COCCOC(=O)N1C(=O)[C@@]2(c3cc(C#Cc4ccc(OC)cc4)ccc31)[C@H](c1ccc(O)cc1)N1[C@H](c3ccccc3)[C@H](c3ccccc3)OC(=O)[C@H]1[C@@H]2C(=O)Nc1nc2ccccc2s1`, the composite z-score is -0.304 in assay [1]; 0.262 in [2]; -0.0724 in assay [3]; 0.554 in assay [4]; 1.29 in [5]; 1.06 in [6]. Also, the composite z-score in [7] is 1.24; in assay [9] it was 0.251; in assay [10], -0.249; in assay [11], 1.56; in [15], 2.06; in [17], -0.0376. Further, the composite z-score in assay [18] is 1.09; in assay [19], 1.08; in assay [20], -0.0103. For the same molecule, the z-score in assay [8] is 2.63 (inactive); in [12] it was 0.15 (inactive); in [13] it was 0.0615 (inactive); in assay [14], 0.684 (inactive); in assay [16], -0.944 (inactive).
As for `COC(=O)c1c(CC[C@@H](CO)NC(=O)NCCc2c[nH]c3ccccc23)oc(C(=O)Cc2ccccc2)c1C(=O)OC`, the composite z-score was -0.379 in [1]; 0.488 in [2]; 0.0858 in [3]; 0.203 in assay [4]; 0.0378 in assay [5]; -0.0379 in assay [6]. Further, the composite z-score was 0.939 in assay [7]; 0.224 in assay [9]; 0.0036 in [10]; 0.578 in assay [11]; 1.53 in assay [15]; -0.117 in [17]. In addition, the composite z-score in assay [18] was 0.145; in assay [19], 0.316; in assay [20], -0.126. Also, the z-score in assay [8] is 1.49 (inactive); in assay [12], 0.433 (inactive); in assay [13] it was 0.215 (inactive); in [14], -1.62 (inactive); in [16] it was 0.528 (inactive).
For `O=C1[C@@]23C=C(Br)[C@H](C[C@@H]2COC3)[C@]12CO2`, the composite z-score in assay [1] is -0.199; in assay [2], -0.582; in assay [3] it was -0.12; in [4] it was -0.536; in assay [5], -1.71; in assay [6], -0.279. Moreover, the composite z-score in assay [7] was -1.15; in [9], -0.541; in [10] it was -0.0065; in assay [11] it was -1.63; in assay [15], 0.246; in [17], -0.14. Moreover, the composite z-score in [18] was -1.31; in [19], -1.5; in [20], -0.272. In addition, the z-score is 0.126 (inactive) in assay [8]; -0.241 (inactive) in [12]; -9 (active) in assay [13]; 0.403 (inactive) in [14]; -0.366 (inactive) in assay [16].
For the molecule `CC1CC/C=C\[C@H]2OC34C=CCN(c5ccc6ccccc6c5)C(=O)[C@H]3N(CCO)C(=O)[C@@H]4C2C(=O)O1` (stereo not given in full), the composite z-score in [1] is -0.17; in assay [2], 0.122; in assay [3], -0.0996; in assay [4], 0.0867; in [5], -1.18; in assay [6], -0.378. The composite z-score in assay [7] is 0.868; in assay [9], -0.358; in assay [10], 1.74; in assay [11] it was 0.229; in assay [15] it was 2.07; in assay [17] it was 0.314. Besides, the composite z-score in assay [18] is -1.11; in [19], 0.521; in assay [20], -0.123. The z-score in assay [8] is 0.571 (inactive); in assay [12] it was -0.646 (inactive); in assay [13] it was -1.4 (inactive); in [14], -0.764 (inactive); in [16], 0.764 (inactive).
